Measurements reported in PubChem BioAssay AID504583 (Broad Institute, 2011).
Results with a measured potency or affinity are listed apart. Records with an inconclusive call do not appear. Active and inactive are the calls of the source.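 The calls were made as follows: active = lowers substrate conversion with a fitted half-maximal potency at most ten times the top dose, in every run; inconclusive = runs disagree, or flat weak or poorly fitted curves; inactive = every run inactive, flat, weak or opposite direction.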

Target: cAMP-dependent protein kinase catalytic subunit alpha (Homo sapiens) (UniProt P17612)
Test: PKA catalytic subunit inhibitors, dose response, biochemical, Caliper mobility shift, dry powder samples (AID 504583)
Conditions: recombinant PKA, Caliper peptide phosphorylation % conversion; series mostly up to 10 µM

outcome, inactive:
COc1cc(/C=N/n2c(-c3ccccc3)n[nH]c2=S)ccc1O, COc1cc(C(=O)N2CCC(N3CCN(C)CC3)CC2)ccc1Nc1ncc2c(n1)N(C)c1ccccc1C(=O)N2C, COc1cc(N2CCN(C)CC2)ccc1Nc1ncc2c(n1)N1CCC[C@H]1CC(=O)N2C, CC(=O)N(C)c1ccc(N=Cc2c(O)ccc3ccccc23)cc1, Cc1ncc(/C=C2\C(=O)Nc3ccccc32)[nH]1, COc1cc(/C=C2\SC(N)=NC2=O)ccc1O, Oc1ccc(Nc2nc(-c3ccccc3O)nc3ccccc23)cc1, COc1cc(/C=C2\SC(=Nc3ccccc3OC)NC2=O)ccc1O, CC(C)n1cnc2c(Nc3cccc(Cl)c3)nc(NCCO)nc21, CCCn1c(NC(=O)c2cccc(S(=O)(=O)N3CCCC3)c2)nc2ccccc21, COc1cc(N2CCN(C)CC2)ccc1Nc1ncc2c(n1)N(C)c1sccc1C(=O)N2C, COc1cc(N2CCC(O)CC2)ccc1Nc1ncc2c(n1)N1CCc3cccc(c31)C(=O)N2C, COc1cc(N2CCN(C)CC2)ccc1Nc1ncc2c(n1)N(C1CCCC1)C(C)CC(=O)N2C (centres undefined), COc1cc(N2CCC(N3CCN(C)CC3)CC2)ccc1Nc1ncc2c(n1)N(C1CCCC1)C(C)CC(=O)N2C (centres undefined), CCOc1ccccc1C(=O)Nc1cc(Cl)ccc1O, COc1cc(N2CCN(C)CC2)ccc1Nc1ncc2c(n1)N(C)c1ccccc1C(=O)N2C, COc1cc(C(=O)NC2CCN(C)CC2)ccc1Nc1ncc2c(n1)N(C1CCC(O)CC1)CCC(=O)N2C (centres undefined), O=C(Nc1ccccc1-c1nc2ccccc2[nH]c1=O)c1cccs1, CC(Oc1ccc2c(c1)c1ccnc3c4ccccc4c(=O)n2c13)C(=O)NCCN1CCOCC1 (centres undefined), O=C(Nc1ccccc1-c1ccccc1)c1ccc(Br)o1, CN1CCN(c2ccc(Nc3ncc4c(n3)N(C)c3ccccc3C(=O)N4C)cc2)CC1, COc1cc(N2CCC(N3CCN(C)CC3)CC2)ccc1Nc1ncc2c(n1)N1CCC[C@H]1CC(=O)N2C, O=C1NC(=NCc2ccccc2)S/C1=C/c1ccc(O)cc1, O=C1NCCCc2c1oc1ccc(O)cc21
